Measured values published in PubChem BioAssay.
For part of these data: Results with a measured potency or affinity are listed apart. The source made the active and inactive calls. Unless noted, the rule behind the calls is not given here.

Key:
[1] = antimalarial activity against Dd2 strain (AID 2302;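 active = growth inhibition above 50% at the single 2 µM test dose, taken to imply half-maximal potency below 2 µM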;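 note: 0% = DMSO untreated growth and 100% = chloroquine plus artemisinin killed control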); conditions: P. falciparum Dd2 in RBCs, LDH growth readout, 72 h; at 2 µM; hits give high values
[2] = target: L-lactate dehydrogenase (Plasmodium falciparum (isolate CDC / Honduras)) (UniProt Q27743); assay: PfLDH activity inhibition – cell lysate, 3D7 strain, counter-screen for P. falciparum growth inhibition project (AID 2304);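 note: 0% = vehicle and 100% = reference inhibitor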; conditions: P. falciparum 3D7 crude extract, LDH APAD/NBT absorbance; at 2 µM; hits give high values
[3] = inhibition of 3D7 malaria parasite growth – strain 3D7 (AID 2306);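 note: 0% = DMSO wells and 100% = chloroquine plus artemisinin control wells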; conditions: P. falciparum 3D7 erythrocytic growth, LDH absorbance, 72 h; at 2 µM; hits give high values
[4] = target: Calcium-dependent protein kinase 1 (Plasmodium falciparum (isolate 3D7)) (UniProt P62344); assay: PfCDPK1 kinase inhibitors, biochemical, TCAMS library (AID 1159585; cut-off not given, nearly all actives have IC50 up to about 0.98 µM;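 note: inhibitors leave more ATP so luminescence rises with inhibition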); conditions: recombinant PfCDPK1, Kinase-Glo ATP depletion luminescence
[5] = target: Plasmodium falciparum protein kinase 6 (PK6, PF3D7_1337100) (UniProt Q8IDW1); assay: PfPK6 kinase inhibitors, biochemical, TCAMS library (AID 1159586); conditions: recombinant PfPK6, Kinase-Glo ATP depletion luminescence
[6] = target: Protein kinase 7 (PK7), Plasmodium falciparum 3D7 (PF3D7_0213400) (UniProt Q7YTF7); assay: inhibition of Plasmodium PK7 catalytic activity – biochemical, TCAMS antimalarial set, Kinase-Glo luminescence (AID 1159587); conditions: recombinant PfPK7, Kinase-Glo ATP depletion luminescence
[7] = target: Calcium-dependent protein kinase 4 (Plasmodium falciparum (isolate 3D7)) (UniProt Q8IBS5); assay: PfCDPK4 kinase inhibitors, biochemical, TCAMS library (AID 1159588; cut-off not given, nearly all actives have IC50 up to about 0.91 µM); conditions: recombinant PfCDPK4, Kinase-Glo ATP depletion luminescence
[8] = human hepatoma cell viability loss – ATP luminescence, cytotoxicity control for P. falciparum antimalarial project, primary screen (AID 2303;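 active = inhibition above 50%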;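 note: 0% = DMSO wells and 100% = digitonin-killed cells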); conditions: HepG2 viability, 24-48 h, at 10 µM, hits give high values

Sequence of Protein kinase 7 (PK7), Plasmodium falciparum 3D7 (PF3D7_0213400) (Q7YTF7 1-343): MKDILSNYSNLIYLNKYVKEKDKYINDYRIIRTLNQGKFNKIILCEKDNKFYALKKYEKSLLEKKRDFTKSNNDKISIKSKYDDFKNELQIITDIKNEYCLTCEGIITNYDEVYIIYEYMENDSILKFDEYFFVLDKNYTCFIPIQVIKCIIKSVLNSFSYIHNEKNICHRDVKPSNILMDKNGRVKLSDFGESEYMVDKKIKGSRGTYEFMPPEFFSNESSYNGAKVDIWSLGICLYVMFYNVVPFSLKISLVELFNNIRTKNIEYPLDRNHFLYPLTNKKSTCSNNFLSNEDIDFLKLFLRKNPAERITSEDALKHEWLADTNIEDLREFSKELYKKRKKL
Sequence of Calcium-dependent protein kinase 1 (Plasmodium falciparum (isolate 3D7)) (P62344 whole entry, looked up): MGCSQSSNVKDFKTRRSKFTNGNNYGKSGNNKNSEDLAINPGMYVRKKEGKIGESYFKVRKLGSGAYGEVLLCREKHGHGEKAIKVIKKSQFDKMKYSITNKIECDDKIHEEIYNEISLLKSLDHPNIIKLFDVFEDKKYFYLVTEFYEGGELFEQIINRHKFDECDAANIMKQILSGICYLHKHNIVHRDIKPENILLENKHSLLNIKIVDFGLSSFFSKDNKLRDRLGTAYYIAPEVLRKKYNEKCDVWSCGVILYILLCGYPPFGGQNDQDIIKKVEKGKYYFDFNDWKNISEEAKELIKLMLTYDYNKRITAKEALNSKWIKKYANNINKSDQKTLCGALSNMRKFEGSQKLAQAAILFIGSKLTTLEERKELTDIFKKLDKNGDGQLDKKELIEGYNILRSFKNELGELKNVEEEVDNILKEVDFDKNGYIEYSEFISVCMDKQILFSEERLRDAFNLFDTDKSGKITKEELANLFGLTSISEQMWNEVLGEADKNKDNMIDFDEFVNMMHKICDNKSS
Sequence of Calcium-dependent protein kinase 4 (Plasmodium falciparum (isolate 3D7)) (Q8IBS5 whole entry, looked up): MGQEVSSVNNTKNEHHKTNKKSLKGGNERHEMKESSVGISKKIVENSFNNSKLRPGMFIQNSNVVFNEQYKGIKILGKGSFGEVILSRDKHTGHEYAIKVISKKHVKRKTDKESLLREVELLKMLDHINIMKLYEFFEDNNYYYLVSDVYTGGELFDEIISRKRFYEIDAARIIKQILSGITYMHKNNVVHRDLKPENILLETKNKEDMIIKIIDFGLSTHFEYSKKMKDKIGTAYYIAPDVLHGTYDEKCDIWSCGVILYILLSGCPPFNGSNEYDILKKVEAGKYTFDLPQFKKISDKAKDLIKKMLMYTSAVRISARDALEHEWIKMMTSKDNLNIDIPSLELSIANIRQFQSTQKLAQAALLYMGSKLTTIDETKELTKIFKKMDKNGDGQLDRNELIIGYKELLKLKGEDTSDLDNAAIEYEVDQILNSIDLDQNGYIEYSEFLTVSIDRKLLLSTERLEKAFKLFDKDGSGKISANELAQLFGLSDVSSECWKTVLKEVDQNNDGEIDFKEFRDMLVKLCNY
Sequence of Plasmodium falciparum protein kinase 6 (PK6, PF3D7_1337100) (Q8IDW1 1-305): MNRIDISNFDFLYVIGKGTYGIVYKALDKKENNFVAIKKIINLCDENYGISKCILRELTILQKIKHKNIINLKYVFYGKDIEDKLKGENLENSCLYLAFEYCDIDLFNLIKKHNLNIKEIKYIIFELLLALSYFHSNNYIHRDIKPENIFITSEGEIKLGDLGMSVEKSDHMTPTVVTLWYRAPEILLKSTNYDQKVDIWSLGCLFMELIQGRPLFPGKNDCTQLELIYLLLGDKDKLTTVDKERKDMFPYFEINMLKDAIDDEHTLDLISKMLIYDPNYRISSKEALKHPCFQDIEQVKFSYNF
Sequence of L-lactate dehydrogenase (Plasmodium falciparum (isolate CDC / Honduras)) (Q27743 whole entry, looked up): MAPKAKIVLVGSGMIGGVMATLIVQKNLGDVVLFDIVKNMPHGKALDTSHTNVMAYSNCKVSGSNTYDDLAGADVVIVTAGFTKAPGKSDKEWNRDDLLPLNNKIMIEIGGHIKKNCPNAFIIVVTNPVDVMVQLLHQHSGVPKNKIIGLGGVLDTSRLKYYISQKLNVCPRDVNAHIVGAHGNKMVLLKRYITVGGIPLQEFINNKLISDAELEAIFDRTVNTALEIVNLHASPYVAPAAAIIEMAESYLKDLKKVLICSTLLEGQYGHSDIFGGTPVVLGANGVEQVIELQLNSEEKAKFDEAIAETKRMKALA

Cc1[nH]c(C)c(-c2ccc(Oc3ccc(S(C)=O)cc3)cc2)c(=O)c1Br (stereo unspecified)
active: growth inhibition [1] 64% | growth inhibition [3] 91%
inactive: inhibition [2] 0% | outcome [4] | outcome [5] | outcome [6] | outcome [7]

CCCCCCCN(Cc1ccc(OC(C)(C)C(=O)OCC)cc1)C(=O)Nc1ccc(Cl)cc1OCC
active: growth inhibition [1] 89% | growth inhibition [3] 95%
inactive: inhibition [2] 1% | outcome [4] | outcome [5] | outcome [6] | outcome [7]

Clc1ccc(CNCCCCCCCNCc2ccc(Cl)c(Cl)c2)cc1Cl
active: growth inhibition [3] 99%
inactive: growth inhibition [1] 49% | inhibition [2] -7% | outcome [4] | outcome [5] | outcome [6] | outcome [7]

CC(=NNC(=S)NCc1ccco1)c1ccccn1
active: growth inhibition [1] 100% | growth inhibition [3] 99%
inactive: inhibition [2] -6% | outcome [4] | outcome [5] | outcome [6] | outcome [7]

Cc1nc(N)nc(N)c1-c1cc(Cl)c(Cl)c(Cl)c1
active: growth inhibition [3] 97%
inactive: growth inhibition [1] 0% | inhibition [2] 2% | outcome [4] | outcome [5] | outcome [6] | outcome [7]

CC1CCNc2ccc(Cc3cnc(N)nc3N)cc21 (stereo unspecified)
active: growth inhibition [3] 82%
inactive: growth inhibition [1] 0% | inhibition [2] 5% | outcome [4] | outcome [5] | outcome [6] | outcome [7]

O=C(NCCCCN1CCN(c2nsc3ccccc23)CC1)c1ccccc1C(=O)NCCCCN1CCN(c2nsc3ccccc23)CC1
active: growth inhibition [3] 100%
inactive: growth inhibition [1] 22% | inhibition [2] -8% | outcome [4] | outcome [5] | outcome [6] | outcome [7]

Nc1nc(N)c2c(Oc3cc(Cl)c(Cl)c(Cl)c3)cccc2n1
inactive: inhibition [2] 4% | outcome [4] | outcome [5] | outcome [6] | outcome [7]
active: growth inhibition [1] 92% | growth inhibition [3] 101%

CC(C)Oc1ccc2ccccc2c1CNCCCCCCNCc1c(OC(C)C)ccc2ccccc12
inactive: inhibition [2] -7% | outcome [4] | outcome [5] | outcome [6] | outcome [7]
active: growth inhibition [1] 90% | growth inhibition [3] 99%

Nc1nc(N)c2c(Oc3ccc(Cl)c(Cl)c3)cccc2n1
inactive: growth inhibition [1] 22% | inhibition [2] -5% | outcome [4] | outcome [5] | outcome [6] | outcome [7]
active: growth inhibition [3] 95%

CC(=NNc1nc2ccccc2s1)c1ccccn1
inactive: growth inhibition [1] 47% | inhibition [2] -2% | outcome [4] | outcome [5] | outcome [6] | outcome [7]
active: growth inhibition [3] 88%

CC(CN=C(N)c1cccc(C(N)=NCC(C)Oc2cccc(C3CCCCC3)c2)n1)Oc1cccc(C2CCCCC2)c1 (stereo unspecified)
inactive: growth inhibition [1] 31% | inhibition [2] 2% | outcome [4] | outcome [5] | outcome [6] | outcome [7]
active: growth inhibition [3] 90%

C=CCn1ccc2c3c(N)nc(N)nc3ccc21
inactive: inhibition [2] -7% | outcome [4] | outcome [5] | outcome [6] | outcome [7]
active: growth inhibition [1] 91% | growth inhibition [3] 89%

Cc1[nH]c(C)c(-c2ccc(Oc3cccc(OC(F)(F)F)c3)cc2)c(=O)c1Cl
inactive: inhibition [2] -1% | outcome [4] | outcome [5] | outcome [6] | outcome [7]
active: growth inhibition [1] 97% | growth inhibition [3] 97%

Cc1[nH]c(C)c(-c2ccc(Oc3ccc(C(F)(F)F)cc3)cc2)c(=O)c1Br
active: growth inhibition [1] 97% | growth inhibition [3] 97%
inactive: inhibition [2] -8% | outcome [4] | outcome [5] | outcome [6] | outcome [7]

CC(C)(C)OC(=O)N[C@@H](CS(=O)(=O)CCN=C(N)COCc1ccccc1)C(=O)OC(C)(C)C
active: growth inhibition [1] 76% | growth inhibition [3] 88%
inactive: inhibition [2] 4% | outcome [4] | outcome [5] | outcome [6] | outcome [7]

COc1cc(Cc2cnc(N)nc2N)cc(OCCCS(=O)(=O)O)c1OC
inactive: growth inhibition [1] -6% | inhibition [2] 1% | outcome [4] | outcome [5] | outcome [6] | outcome [7]
active: growth inhibition [3] 88%

COc1ccc2c(=O)c(Br)c(C)[nH]c2c1
inactive: inhibition [2] -8% | outcome [4] | outcome [5] | outcome [6] | outcome [7]
active: growth inhibition [1] 74% | growth inhibition [3] 89%

Cc1[nH]c(C)c(-c2ccc(Oc3cccc(OC(F)(F)F)c3)cc2)c(=O)c1Br
active: growth inhibition [1] 96% | growth inhibition [3] 100%
inactive: inhibition [2] -7% | outcome [4] | outcome [5] | outcome [6] | outcome [7]

Nc1nc(N)c(-c2ccccc2)c(=O)[nH]1
active: growth inhibition [3] 83%
inactive: growth inhibition [1] -5% | inhibition [2] 0% | outcome [4] | outcome [5] | outcome [6] | outcome [7]

CCCc1ccc(Cc2cnc3nc(N)nc(N)c3c2C)cc1
active: growth inhibition [3] 98%
inactive: growth inhibition [1] -3% | inhibition [2] 4% | outcome [4] | outcome [5] | outcome [6] | outcome [7]

CCc1cccc(-c2cc(=N)n(C)c3nc(N)[nH]c(=O)c23)c1
inactive: growth inhibition [1] 28% | inhibition [2] 3% | outcome [4] | outcome [5] | outcome [6] | outcome [7]
active: growth inhibition [3] 85%

COc1cc(Cc2cnc(N)nc2N)cc(OCCCCC#N)c1OC
active: growth inhibition [3] 86%
inactive: growth inhibition [1] -1% | inhibition [2] 8% | outcome [4] | outcome [5] | outcome [6] | outcome [7]

CCNC(=NCc1ccccc1)NCCCCCCNC(=NCc1ccccc1)NCC
inactive: inhibition [2] -5% | outcome [4] | outcome [5] | outcome [6] | outcome [7]
active: growth inhibition [1] 95% | growth inhibition [3] 96%

Cc1[nH]c(C)c(-c2ccc(Oc3ccc(F)cc3)cc2)c(=O)c1Br
active: growth inhibition [1] 98% | growth inhibition [3] 100%
inactive: inhibition [2] -1% | outcome [4] | outcome [5] | outcome [6] | outcome [7]

Cc1[nH]c(C)c(-c2ccc(Sc3ccc(Cl)cc3)cc2)c(=O)c1Br
inactive: inhibition [2] 0% | outcome [4] | outcome [5] | outcome [6] | outcome [7]
active: growth inhibition [1] 97% | growth inhibition [3] 98%

CC(CC1CCCCC1)NCc1ccccc1OCCC(=O)N1CCCC1C(N)=O (stereo unspecified)
inactive: inhibition [8] 5% | inhibition [2] 8% | outcome [4] | outcome [5] | outcome [6] | outcome [7]
active: growth inhibition [3] 97%

CCCOc1ccc(CNCCCCCCNCc2ccc(OCCC)c3ccccc23)c2ccccc12
active: growth inhibition [1] 96% | growth inhibition [3] 101%
inactive: inhibition [2] -2% | outcome [4] | outcome [5] | outcome [6] | outcome [7]

O=[N+]([O-])c1ccc(-n2nc(-c3cccnc3)n(Cc3ccco3)c2=S)c(Cl)c1
active: growth inhibition [3] 95%
inactive: inhibition [8] 13% | inhibition [2] -1% | outcome [4] | outcome [5] | outcome [6] | outcome [7]

COc1cccc(-c2nc(Nc3ccncc3)c3ncn(C)c3n2)c1
inactive: inhibition [8] 14% | inhibition [2] -1% | outcome [4] | outcome [5] | outcome [6] | outcome [7]
active: growth inhibition [3] 94%

CCOc1ccc(CNCCCCCCNCc2ccc(OCC)c3ccccc23)c2ccccc12
inactive: inhibition [2] -4% | outcome [4] | outcome [5] | outcome [6] | outcome [7]
active: growth inhibition [1] 75% | growth inhibition [3] 101%

COc1cc(Cc2cnc(N)nc2N)ccc1OCc1csc(-c2ccc(Cl)cc2)n1
inactive: inhibition [8] 39% | inhibition [2] 2% | outcome [4] | outcome [5] | outcome [6] | outcome [7]
active: growth inhibition [3] 93%

CNC(=O)c1ccc(/C=C/C(=O)N2CCc3ccc(-c4ccccc4)cc3C2c2cccc(C(F)(F)F)c2)cc1 (stereo unspecified)
inactive: inhibition [8] 9% | inhibition [2] 5% | outcome [4] | outcome [5] | outcome [6] | outcome [7]
active: growth inhibition [3] 91%

Nc1nc(N)c2c(ccc3nn(Cc4ccccc4)cc32)n1
inactive: inhibition [2] 0% | outcome [4] | outcome [5] | outcome [6] | outcome [7]
active: growth inhibition [1] 88% | growth inhibition [3] 97%

c1ccc2sc(-c3csc(Nc4ccncc4)n3)nc2c1
inactive: inhibition [8] -4% | inhibition [2] -1% | outcome [4] | outcome [5] | outcome [6] | outcome [7]
active: growth inhibition [3] 86%

COc1cc2c(cc1C(F)(F)F)N(C(=O)Nc1ccc(Br)cn1)CC2
inactive: inhibition [8] 16% | inhibition [2] -3% | outcome [4] | outcome [5] | outcome [6] | outcome [7]
active: growth inhibition [3] 97%

COc1cccc(-c2cc3c(NCc4ccncc4)nccc3s2)c1
inactive: inhibition [8] 0% | inhibition [2] -2% | outcome [4] | outcome [5] | outcome [6] | outcome [7]
active: growth inhibition [3] 87%

COc1cc(CCNCC(O)c2ccc([N+](=O)[O-])c(OCc3ccccc3)c2)cc(OC)c1OC (stereo unspecified)
active: growth inhibition [3] 98%
inactive: inhibition [8] 11% | inhibition [2] -3% | outcome [4] | outcome [5] | outcome [6] | outcome [7]

O=C(NCCCCN1CCC(c2ccc3c(c2OCCOCCO)CCCC3)CC1)c1ccc(-c2ccc(C(F)(F)F)cc2)cc1
inactive: inhibition [8] 44% | inhibition [2] -5% | outcome [4] | outcome [5] | outcome [6] | outcome [7]
active: growth inhibition [3] 97%

CO/N=C(\C)c1ccc2c(c1)CCN(CCC1CCC(NC(=O)c3cccc(-c4noc(C)n4)c3)CC1)CC2 (stereo unspecified)
active: growth inhibition [3] 90%
inactive: inhibition [8] 42% | inhibition [2] -1% | outcome [4] | outcome [5] | outcome [6] | outcome [7]

CCN(CC)CCCN(CCCN(CC)CC)c1cc(C)nc(Nc2ccc(Br)cc2)n1
inactive: growth inhibition [1] 40% | inhibition [2] 6% | outcome [4] | outcome [5] | outcome [6] | outcome [7]
active: growth inhibition [3] 101%

Cc1cc2c3c(N)nc(N)nc3ccc2n1C
active: growth inhibition [3] 95%
inactive: growth inhibition [1] -2% | inhibition [2] -5% | outcome [4] | outcome [5] | outcome [6] | outcome [7]

NC(N)=NC(=O)Nc1cc(Br)c(Cl)c(C(F)(F)F)c1
inactive: inhibition [2] 0% | outcome [4] | outcome [5] | outcome [6] | outcome [7]
active: growth inhibition [1] 91% | growth inhibition [3] 101%

CC(CO)(CO)NCc1cc2ccc3ccsc3c2c2ccccc12
inactive: inhibition [2] 2% | outcome [4] | outcome [5] | outcome [6] | outcome [7]
active: growth inhibition [1] 98% | growth inhibition [3] 96%

O=C(Nc1ccc(C(F)(F)F)cc1)c1cc(Cl)cc2[nH]c(C(F)(F)F)nc12
active: inhibition [8] 86% | growth inhibition [3] 102%
inactive: inhibition [2] -1% | outcome [4] | outcome [5] | outcome [6] | outcome [7]

COc1cc2ncnc(Nc3ccc(OC(F)(F)c4ccccc4)cc3)c2cc1OC
inactive: inhibition [8] 14% | inhibition [2] 2% | outcome [4] | outcome [5] | outcome [6] | outcome [7]
active: growth inhibition [3] 91%

Oc1ccc(CNCC2CCN(CC3CCCCC3)CC2)cc1
inactive: inhibition [8] 9% | inhibition [2] -1% | outcome [4] | outcome [5] | outcome [6] | outcome [7]
active: growth inhibition [3] 82%

NC(N)=NC(=O)Nc1ccc(Cl)c(C(F)(F)F)c1
inactive: growth inhibition [1] 13% | inhibition [2] 3% | outcome [4] | outcome [5] | outcome [6] | outcome [7]
active: growth inhibition [3] 100%
